FECH inh: blocks human mitochondrial ferrochelatase activity; calls only at 10 µM (by protocol); AID 1671448; purified FECH, Ni-mesoporphyrin absorbance 550 nm; 20,000 compounds, 3.3% hits; P22830;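 active means enzyme reaction rate more than 3 SD below the solvent-only control wells on the same plate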;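 further: lower slope than DMSO wells means FECH inhibition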
Target sequence (P22830 whole entry, looked up): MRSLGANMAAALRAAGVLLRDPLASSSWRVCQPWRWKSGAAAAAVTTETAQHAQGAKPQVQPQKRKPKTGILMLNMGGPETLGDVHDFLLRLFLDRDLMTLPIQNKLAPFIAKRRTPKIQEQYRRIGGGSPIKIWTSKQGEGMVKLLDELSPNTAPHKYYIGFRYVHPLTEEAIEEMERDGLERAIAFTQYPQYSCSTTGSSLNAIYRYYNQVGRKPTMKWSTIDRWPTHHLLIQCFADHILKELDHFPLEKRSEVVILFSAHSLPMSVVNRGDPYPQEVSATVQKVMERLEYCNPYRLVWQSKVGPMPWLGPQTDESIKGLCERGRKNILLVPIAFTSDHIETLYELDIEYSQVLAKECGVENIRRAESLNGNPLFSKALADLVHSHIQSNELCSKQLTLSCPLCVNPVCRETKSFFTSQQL
Calls only; – = inactive; + = active, no number. Many of the other results were omitted from the sample, so hits are more common in it than they were.

SMILES | FECH inh
CCOc1ccc(N(Cc2nc3nc(C)cc(C)n3n2)C(=O)Cc2ccccc2)cc1 | –
CCN(CC)S(=O)(=O)N1CCC(C(=O)Nc2cccc(CCc3nc4ccc(C)cc4[nH]3)c2)CC1 | –
Cc1ccc(NC(=O)NCCn2c(-c3ccncc3)nc3cccnc32)cc1Cl | +
CC(=O)c1cc(Cl)cc(-c2ccc(C(C)N3CCOCC3)cc2)c1O (centres undefined) | –
Cc1ccc(-c2nc3cccnc3n2CCNS(=O)(=O)c2ccc(C)cc2)cc1 | –
Cc1ccc(C2=CC(c3ccc(Cl)cc3)n3nc(NC(=O)c4cccc(C)c4)nc3N2)cc1 (centres undefined) | –
CC(CCc1ccccc1)NC(=O)Cn1c(=O)c2cnc(-c3ccccc3)nc2n(C)c1=O (centres undefined) | –
CCOc1ccccc1-c1nc(Cn2c(=O)c3cnc(-c4ccc(C)cc4)nc3n(C)c2=O)c(C)o1 | –
CCc1cnc(C)nc1N1CCC(O)(Cn2ccnc2)CC1 | –
CCc1c(C)nc2ncnn2c1Sc1ccccc1NC(=O)COc1ccc(C)cc1 | –
CCCc1c(C)nc2ncnn2c1Sc1ccc(NC(=O)c2cc(OC)c(OC)c(OC)c2)cc1 | –
CCc1c(C)nc2ncnn2c1Sc1ccccc1NC(=O)C1CC1 | +
O=C(NC1CCOCC1)[C@@]12CNC[C@@H]1CN(C1CCCC1)C2 | –
CCC(=O)Nc1ccc(S(=O)(=O)NCCn2c(-c3ccc(C)cc3)nc3cccnc32)cc1 | +
CCc1ccccc1NCc1cc(=O)n2[nH]c(NCc3ccc(F)cc3)nc2n1 | –
CCOc1ccc(Nc2nc(N(CC)CC)nc3c2cnn3-c2ccccc2)cc1 | –
Cc1cccc(NC(=O)CN2CCN(Cc3ccccc3Cl)S2(=O)=O)c1 | –
CCC1=NOC(C(=O)NCCc2nc3ccccc3c(=O)[nH]2)C1 (centres undefined) | –
COc1cc(OC)cc(C(=O)Nc2ccccc2Sc2c(C)c(C)nc3nc(-c4ccccc4)nn23)c1 | –
COc1ccccc1C(=O)Nc1ccccc1Sc1c(C)c(C)nc2ncnn12 | –
CCc1noc(CN(CC)C(=O)C(c2cccc(C)c2)N(C)C)n1 (centres undefined) | –
Cc1ccc(C2=CC(c3ccc(Cl)cc3)n3nc(NC(=O)c4ccc(F)cc4)nc3N2)cc1 (centres undefined) | +
COc1cc(OC)cc(C(=O)Nc2ccccc2Sc2c(C)c(C)nc3ncnn23)c1 | +
CN1CCC(CNC(=O)CCC(=O)Nc2cccc(F)c2)C1 (centres undefined) | –
Cn1c(=O)c(C(=O)Nc2ccc(F)cc2)nc2ccccc21 | –
SMILES | FECH inh
CCc1cccc(NC(=O)CN2CCN(Cc3ccccc3C)S2(=O)=O)c1 | –
O=C(c1nccc2ccccc12)N1CCN(CC2CCCC2)CC1 | –
NC(=O)CN1C(=O)C2CCCCN2c2ccc(C(=O)N3CCCC3)cc21 (centres undefined) | –
CCCc1cc(=O)n2[nH]c(CNc3ccccc3F)nc2n1 | +
COc1ccc(CNc2nc3nc(CNc4ccccc4OC)cc(=O)n3[nH]2)cc1 | +
CN(C)c1nc(Nc2ccc(Cl)cc2)c2cnn(-c3ccccc3)c2n1 | –
CCc1ccc(Cn2c(CNS(=O)(=O)c3ccc(F)cc3)nc3cccnc32)cc1 | –
CNC(=O)c1[nH]cnc1C(=O)NC1CCCCC1 | +
CCN(CCN(C)C)c1ncc(NS(=O)(=O)c2cc(C)c(C)cc2C)cc1C(=O)O | –
Cc1ccc(NCc2nc3nc(C(C)C)cc(=O)n3[nH]2)cc1Cl | +
COc1ccc(CCNc2ncnc3oc4c(c23)CCCC4)c(OC)c1 | –
CCc1ccc(Cn2c(CNS(=O)(=O)c3ccc([N+](=O)[O-])cc3)nc3cccnc32)cc1 | +
O=C(NC1CCCc2nccnc21)c1cn[nH]n1 (centres undefined) | –
O=S(=O)(c1ccc(F)cc1)N1CCN(Cc2nc3cccnc3n2-c2ccccc2)CC1 | –
Cn1nc(CN2CCC3(CC2)CNC(=O)C3)c2c(Cl)cccc21 | –
CC(C)c1ccc2c(c1)-c1ccccc1S(=O)(=O)N2CC(=O)NC(C)c1ccccc1 (centres undefined) | +
O=C(CN1CCN(Cc2ccc(F)cc2)S1(=O)=O)Nc1cccc(F)c1 | –
O=C(CN1CCCN(Cc2ccc(Cl)cc2)S1(=O)=O)Nc1cccc(Cl)c1 | +
CCOC(=O)C1CCCN(S(=O)(=O)c2cc(N3C(=O)CCS3(=O)=O)ccc2C)C1 (centres undefined) | +
CCc1cc(Sc2ccc(NC(C)=O)cc2)n2ncnc2n1 | –
CN(C)S(=O)(=O)CCNC1CCSC1 (centres undefined) | –
COc1cccc(C2CCN2CC(=O)Nc2ccc(N(C)C(C)=O)cc2)c1 (centres undefined) | –
CCCCN(CC)c1ncc(NS(=O)(=O)c2ccc(Cl)c(Cl)c2)cc1C(=O)O | –
COc1cccc(CN2CCN(Cc3c(C)cc(C)cc3C)S2(=O)=O)c1 | –
O=C(O)c1cc2n(n1)CCN(C1CCN(Cc3ccccc3)CC1)C2 | –
SMILES | FECH inh
O=c1c(NCc2ccccc2Cl)c(-c2ccc3c(c2)CCCC3)c1=O | –
O=C(CN1C(=O)CCc2cc(S(=O)(=O)N3CCCCC3)ccc21)NC1CCCC1 | –
Cc1ccn2c(=O)cc(COc3cccc(NC(=O)c4ccco4)c3)nc2c1 | +
Cc1cc(C(=O)N2CC[C@H](N(C)C)C2)c2cccc(C)c2n1 | –
COc1ccc(NC(=O)NCCn2c(-c3ccncc3)nc3cccnc32)cc1 | –
CCCNCc1cc(=O)n2[nH]c(NCc3ccc(Cl)cc3)nc2n1 | –
COc1ccc(S(=O)(=O)Nc2cnc(N3CCCCCC3)c(C(=O)O)c2)cc1Cl | –
O=C(c1csc(S(=O)(=O)N2CCCCC2)c1)N1CCCC1 | –
